The supplement of paper PMC6555819

Experiments:
Test in all cases: PBM binding z-score (relative to random genomic background probes); higher = stronger binding; sequences stand for … in GC…GCGATTGACAGCGTAGAATGAAGG
[1] = system: RARb homodimer (NR concentration 270 nM)
Outline: (§1)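 The probes on custom Agilent 4×180K protein-binding microarrays were double-stranded, with 34-nt variable regions bearing direct-repeat seeds, single-nucleotide variants, half-site ablations and random human genomic background sequences. Incubation lasted 1 h with ligand-free nuclear receptor dimers in PBS pH 7.4, 2% milk, 0.02% Triton X-100, 1 mM DTT, 0.2 mg/mL BSA and 0.4 mg/ml salmon testes DNA. Antibodies against each partner (one per run) detected bound dimers, and fluorescence scans were regression-normalized. Binding z-scores take the random background probes as reference.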

[2] = system: RARg:RXRa (NR concentration 270 nM, RXRa partner concentration 90 nM)
Outline: as §1

[3] = system: RARg homodimer (NR concentration 270 nM)
Outline: as §1

[4] = system: RXRa DBDmut IVT, anti-RXR (DBD mutation: RXRa K156A/R161A, NR concentration 90 nM)
Outline: as §1

[5] = system: RXRa homodimer (NR concentration 180 nM)
Outline: as §1

[6] = system: THRa:RXRa (NR concentration 90 nM, RXRa partner concentration 90 nM)
Outline: as §1

[7] = system: THRa homodimer (NR concentration 90 nM)
Outline: as §1

[8] = system: VDR homodimer (NR concentration 270 nM)
Outline: as §1

| Sequence | PBM binding z-score [1] | PBM binding z-score [2] | PBM binding z-score [3] | PBM binding z-score [4] | PBM binding z-score [5] | PBM binding z-score [6] | PBM binding z-score [7] | PBM binding z-score [8] |
| --- | --- | --- | --- | --- | --- | --- | --- | --- |
| CTAGAAAGGTCGTGCTCAGGTGAGTATACCAAAC | 2.93 | 4.96 | 3.62 | 2.16 | 4.44 | 4.02 | 0.909 | 0.842 |
| CGTCCAAGGTCAAGGACAGTGAAAGAGACTCGAA | 3.94 | 6.19 | 6.78 | 3.26 | 5.3 | 3.74 | 2.83 | 2.03 |
| TCATATAGGTAAATGCTAGTTGAAAGTCCGATCT | -0.114 | 0.306 | 0.163 | 1.59 | 0.682 | 0.27 | -0.299 | 0.45 |
| CCGACTGGGGCATAAAGTTACCATAAGCCAGCCC | -0.229 | -0.0793 | 0.0317 | 0.0675 | 0.0317 | -0.417 | -0.689 | -0.27 |
| CCTGCTAGGTCGTGGTCAGCTAATCTACAGTATG | 1.21 | 0.958 | 1.4 | 0.759 | 0.607 | 0.876 | 0.18 | -0.0912 |
| CCGAGTGGGTTATGGGGCATTCAGGCAACGGTGA | 0.766 | -0.124 | -0.0615 | -1.08 | 0.212 | 0.303 | 0.614 | 0.328 |
| GGAACCAGGGCAAGTTGATAGCAGAGTTTGATGG | 1.71 | 1.17 | 1.52 | 1.85 | 0.254 | 1 | 1.21 | 0.898 |
